Results published in PubChem BioAssay (Tox21).
Values joined by “and” are separate entries in the source; they are usually repeats but may differ in a detail not shown here. Equal values may be shown once. Results filed as inconclusive are left out. Entries that show only a call come without a potency. Some compounds were tested as several samples or in several runs, with calls that do not always agree. Values without a mark were called inactive. Active and inactive are the calls of the source. Calls come from the whole dose curve; as a rule, active = well fitted cell-killing curve with a large enough effect in the repeat runs; inconclusive = weak or mixed curves, or effect the other way; inactive = flat fitted curve, though single readings scatter.

Test: cAMP Responsive Elements (CRE) small molecule antagonists, cell-based qHTS assay: qHTS cell viability counter screen (AID 2060913); note: nearly all actives have a fitted effect of over 40% in size
Details: CRE-bla HEK293T viability, CellTiter-Glo luminescence, 5 h; series mostly up to 92.4 µM
Procedure, shortened: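 Cytotoxicity counter screen multiplexed with the CRE-bla antagonist read: HEK293T cells in DMEM with dialyzed FBS and 25 mM HEPES were treated 3 hrs under 0.25 uM final NKH477, then viability measured by CellTiter-Glo luminescence.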
Potency is the fitted concentration of half-maximal effect.

With `CN1Cc2cc(C(=O)N3CCC(C4CCNCC4)CC3)ccc2NC(CC(=O)O)C1=O` (stereo not drawn) as the compound, how does the Potency read?
The Potency was “inactive”.

Which Potency does the source give for `O=c1[nH]c(=O)n([C@H]2C[C@H](O)[C@@H](CO)O2)cc1F` here?
Its Potency is “inactive”.

Which Potency does the source give for `CC[C@H](C)C(=O)O[C@H]1C[C@H](O)C=C2C=C[C@H](C)[C@H](CC[C@@H](O)C[C@@H](O)CC(=O)O)[C@H]21` here?
The Potency was “inactive”.

Which Potency does the source give for `Cc1ccccc1C(=O)O` here?
The Potency was “inactive”.

Which Potency does the source give for `O=C(Nc1ccccc1)OCC(CN1CCCCC1)OC(=O)Nc1ccccc1` (stereo not drawn) here?
The Potency was “inactive”.

With `Cn1c(N)nc2nc[nH]c2c1=O` as the compound, how does the Potency read?
Its Potency is “inactive”.

With `Cc1ccc(S(=O)(=O)C(I)I)cc1` as the compound, how does the Potency read?
The Potency was 61.1 µM (active).

With `COc1ccc2cc(C=O)ccc2c1` as the compound, how does the Potency read?
The Potency was “inactive”.

With `O=[N+]([O-])c1cccc(Cl)c1` as the compound, how does the Potency read?
Its Potency is “inactive”.

With `CCCCC(CC)CNC(=O)CC(C)OC(=O)CCC(=O)O` (stereo not drawn) as the compound, how does the Potency read?
The Potency was “inactive”.

For `COC(=O)C(c1ccccc1Cl)N1CCc2sccc2C1` (stereo not drawn), which Potency is on record?
Its Potency is “inactive”.

For `CN(C)[C@@H]1C(=O)C(C(=O)NCN2CCCC2)=C(O)[C@@]2(O)C(=O)C3=C(O)c4c(O)cccc4[C@@](C)(O)C3C[C@@H]12` (stereo partly drawn), which Potency is on record?
Its Potency is “inactive”.

For `Cc1ccccc1OCC(=O)O`, which Potency is on record?
Its Potency is “inactive”.

Which Potency does the source give for `Cc1ccc([N+](=O)[O-])c(N)c1` here?
The Potency was “inactive”.

With `CC1=C(C(=O)OC(C)C)C(c2cccc([N+](=O)[O-])c2)C(C(=O)OC2CN(C(c3ccccc3)c3ccccc3)C2)=C(N)N1` (stereo not drawn) as the compound, how does the Potency read?
The Potency was “inactive”.

With `CN(C)c1ccc(C(c2ccccc2)c2ccc(N(C)C)cc2)cc1` as the compound, how does the Potency read?
The Potency was “inactive”.

With `O=C1O[C@H]([C@H](O)CO)C(O)=C1O` as the compound, how does the Potency read?
The Potency was “inactive”.

With `CC1(C)CC(O)CC(C)(C)N1[O]` as the compound, how does the Potency read?
The Potency was “inactive”.

For `CC1CNCC(C)O1` (stereo not drawn), which Potency is on record?
Its Potency is “inactive”.

For `Cc1ccc(C(C)C)cc1`, which Potency is on record?
The Potency was “inactive”.

With `Cc1ccsc1/C=C/C1=NCCCN1C` as the compound, how does the Potency read?
Its Potency is “inactive”.

With `CCc1c(C(=O)NN2CCCCC2)nn(-c2ccc(Cl)cc2Cl)c1-c1ccc(Br)cc1` as the compound, how does the Potency read?
The Potency was “inactive”.

For `CC(=O)OCC(=O)[C@@]1(O)CC[C@H]2[C@@H]3CCC4=CC(=O)C=C[C@]4(C)[C@H]3[C@@H](O)C[C@@]21C`, which Potency is on record?
The Potency was “inactive”.

With `CC(=O)Oc1ccc(C2(c3ccc(OC(C)=O)cc3)Oc3ccccc3NC2=O)cc1` as the compound, how does the Potency read?
Its Potency is “inactive”.

For `N[C@@H](COP(=O)(O)O)C(=O)O`, which viability change, negative = cytotoxic is on record?
Its viability change, negative = cytotoxic is 4.6% [at 18.9 µM].

With `NS(=O)(=O)c1cc(C2(O)NC(=O)c3ccccc32)ccc1Cl` (stereo not drawn) as the compound, how does the Potency read?
Its Potency is “inactive”.

For `Cc1ccc(O)c([C@H](CCN(C(C)C)C(C)C)c2ccccc2)c1`, which Potency is on record?
The Potency was “inactive”.

For `S=c1[nH][nH]c(=S)s1`, which Potency is on record?
Its Potency is “inactive”.

For `CN1C(=O)OC(C)(C)C1=O`, which Potency is on record?
Its Potency is “inactive”.

Which Potency does the source give for `OCCCCCCCCCCCCBr` here?
The Potency was “inactive”.

With `O=[Se](O)O` as the compound, how does the viability change, negative = cytotoxic read?
Its viability change, negative = cytotoxic is 6.01% [at 18.9 µM].

What about the Potency of the same compound?
Its Potency is 61.2 µM (active).

For `Cc1ncc([N+](=O)[O-])n1CC(C)O` (stereo not drawn), which Potency is on record?
The Potency was “inactive”.

For `CC(C)(C)c1ccc(OC2CCCCC2O)cc1` (stereo not drawn), which Potency is on record?
Its Potency is “inactive”.

For `C=CCCC(=O)/C=C/C1C(C)=CCCC1(C)C` (stereo not drawn), which Potency is on record?
Its Potency is “inactive”.

With `CCCCCCCCCCCCCCCC/C=C/C1CC(=O)OC1=O` (stereo not drawn) as the compound, how does the Potency read?
The Potency was “inactive”.

For `CC(C)(c1cc(Br)c(OCCO)c(Br)c1)c1cc(Br)c(OCCO)c(Br)c1`, which Potency is on record?
Its Potency is “inactive”.

For `CCCCNC(=O)NCCCC`, which Potency is on record?
The Potency was “inactive”.

Which Potency does the source give for `CN(C)c1ccc(C(=C2C=CC(=[N+](C)C)C=C2)c2ccccc2)cc1` here?
Its Potency is 15.4 µM (active) and 11.9 µM (active) and 10.6 µM (active).

For `COc1cccc2c1C(=O)c1c(O)c3c(c(O)c1C2=O)C[C@@](O)(C(C)=O)C[C@@H]3O[C@H]1C[C@H](N)[C@H](O)[C@H](C)O1`, which Potency is on record?
Its Potency is “inactive”.

With `COc1cc2[nH]c(=O)[nH]c(=O)c2cc1OC` as the compound, how does the Potency read?
The Potency was “inactive”.

Test: cAMP Responsive Elements (CRE) small molecule agonists, cell-based qHTS assay: qHTS cell viability counter screen (AID 2060914); note: nearly all actives have a fitted effect of over 50% in size
Details: CRE-bla HEK293T viability, CellTiter-Glo luminescence, 5 h; series mostly up to 92.4 µM
Procedure, shortened: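 In the same wells as the reporter read, viability of CRE-bla HEK 293T cells was quantified by CellTiter-Glo luminescence after a 3 h compound exposure.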

Which Potency does the source give for `CN1Cc2cc(C(=O)N3CCC(C4CCNCC4)CC3)ccc2NC(CC(=O)O)C1=O` (stereo not drawn) here?
Its Potency is “inactive”.

For `COc1ccc2cc(C=O)ccc2c1`, which Potency is on record?
Its Potency is “inactive”.

For `Cc1ccc([N+](=O)[O-])c(N)c1`, which Potency is on record?
The Potency was “inactive”.

Which Potency does the source give for `NS(=O)(=O)c1cc(C2(O)NC(=O)c3ccccc32)ccc1Cl` (stereo not drawn) here?
The Potency was “inactive”.

With `O=[Se](O)O` as the compound, how does the activity change, negative = cytotoxicity read?
Its activity change, negative = cytotoxicity is 25.7% [at 18.9 µM].

What about the Potency of the same compound?
Its Potency is 15.4 µM (active).

Which Potency does the source give for `CCCCCCCCCCCCCCCC/C=C/C1CC(=O)OC1=O` (stereo not drawn) here?
Its Potency is “inactive”.
